Laboratory results as given in PubChem BioAssay AID1259417 (TB Discovery Research, Infectious Disease Research Institute, 2018).
In all, about 1,100 compounds went through this assay and about 760 (69%) were called active. The rule behind the calls is not given here. The set was probably picked from earlier hits. This is one part of the list.

Experiment: M. tuberculosis growth inhibition, HTS (AID 1259417);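 note: bacteria grown with compound for 5 days at 37 °C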
Settings: stronger effect = higher value, concentration not given here
[1] = M. tuberculosis DsRed fluorescence growth inhibition
[2] = M. tuberculosis growth inhibition

Structure (SMILES) | inhibition [1] | inhibition [2]
CC(C)(C)c1ccc(C(=O)Nc2ccc(S(=O)(=O)Nc3nccs3)cc2)cc1Br | 1.5% (inactive) | -12.7%
COC(=O)COc1ccc(NC(=O)c2ccccc2I)cc1 | 61.7% (active) | 81.3%
Cc1cc(Nc2ccc(C)c(C)c2)n2ncc(-c3ccccc3)c2n1 | 5.96% (active) | 38.3%
Cc1ccccc1Nc1nc(-c2ccccn2)cs1 | 87.2% (active) | 92.7%
O=C(C1CCN(c2nnc(-n3cccc3)s2)CC1)N1CCN(c2cccc(C(F)(F)F)c2)CC1 | 68.1% (active) | 27.8%
CSc1ncc(C(=O)NCc2ccco2)cn1 | 35.2% (active) | 25.2%
CC(NCC(O)COc1ccccc1C(C)(C)C)c1ccccc1 (stereo not given) | 61.1% (active) | 48.8%
CCC(=O)N1CCN(c2ccc(Cl)cc2NC(=O)CC23CC4CC(CC(C4)C2)C3)CC1 | 6.85% (inactive) | 6.57%
CCOC(=O)C=CC(=O)Nc1nc(-c2ccccc2)cs1 | 41.3% (active) | 56%
O=C(Oc1ccccc1Cl)c1ccc(N2CCOCC2)c([N+](=O)[O-])c1 | 0.0336% (inactive) | 13.4%
CCSc1ccc(C(=O)Nc2nnc(-c3ccco3)o2)cc1 | 83.8% (active) | 91.8%
CCCCn1c(=O)c(C(=O)Nc2nnc(C(C)C)s2)c(O)c2ccccc21 | 76.9% (active) | 72.9%
COc1ccccc1OC(=O)c1sc2ccccc2c1Cl | 17.3% (active) | 53%
N#Cc1ccc(NC(=O)CSc2ccc(Cl)cc2)cc1 | 10.6% (active) | 56.7%
COC(=O)COc1ccc(NC(=O)c2cccc(C)c2)cc1 | 68.2% (active) | 87.4%
O=S(=O)(Nc1cc(Br)c(O)c2ccccc12)c1ccc(F)cc1 | 3.24% (inactive) | -11.2%
Cc1cccc2sc(NC(=O)c3ccc(C(C)(C)C)cc3)nc12 | 12.6% (inactive) | 14.7%
O=C1c2cccc3cccc(c23)C(=O)N1CCN1CCN(CC(O)COCc2ccc(Cl)cc2)CC1 (stereo not given) | -12% (inactive) | -24.9%
Cc1ccc(NC(=O)COc2ccc(-n3ccnc3)cc2)cc1Cl | -9.16% (inactive) | -12.4%
COc1cccc(C(=O)Nc2nnc(-c3ccc(Cl)cc3)o2)c1 | 35.6% (active) | 70.5%
O=C(Nc1nnc(-c2ccccc2Cl)o1)c1ccco1 | -3.23% (inactive) | -7.63%
CCn1cc(C(=O)O)c(=O)c2cc(F)c(N3CCN(C)CC3)cc21 | 94.8% (active) | 94.2%
Cc1cc(C(=O)Oc2ccccc2)ccc1[N+](=O)[O-] | 10.6% (active) | 55.9%

Structure (SMILES) | inhibition [1] | inhibition [2]
CSc1cccc(-c2nnc(NC(=O)c3ccc([N+](=O)[O-])s3)o2)c1 | 13% (active) | 56.8%
CCOC(=O)COc1ccc(C(=O)NC2CCCCC2)cc1 | 1.79% (inactive) | -15.3%
CCOC(=O)COc1ccc(OCc2ccccc2)cc1 | 1.21% (inactive) | -7.23%
Cc1ccc(-c2csc3ncn(C(C)C(=O)OCc4ccccc4Cl)c(=O)c23)cc1 (stereo not given) | -5.81% (inactive) | 4.87%
COc1ccc(NC(=O)C(Cc2c[nH]c3ccccc23)NC(C)=O)cc1 (stereo not given) | 93.6% (active) | 90.1%
CCN(CC)c1ccc(NC(=O)c2cnccn2)cc1 | 92.1% (active) | 96.5%
O=C(NC(=S)N1CCCC1)c1ccc(-c2ccccc2)cc1 | 44.2% (active) | 47%
C=CCNc1nnc(Sc2ncccc2[N+](=O)[O-])s1 | 97.9% (active) | 98.2%
COc1ccc(-c2nc(NC(=O)c3ccccc3)n[nH]2)cc1OC | 97.2% (active) | 96.7%
Cc1ccc(OCC(O)CN2CCN(CC(O)COc3ccc(C)cc3C)CC2)c(C)c1 (stereo not given) | 6.73% (active) | 45.2%
CCOC(=O)CSc1nc(N)c(C#N)c(CC(C)C)c1C#N | -5.9% (inactive) | -4.83%
CC1CCN(CCNC(=S)Nc2ccc(F)cc2)CC1 | 0.916% (inactive) | -24%
Cc1ccc(-n2cnc3cc(NCc4cccs4)ccc32)cc1 | 18.8% (active) | 35.4%
O=c1nc2c(O)cccn2c2c1c(=O)[nH]c1ccccc12 | -3.23% (inactive) | -27.6%
Cc1scc(C(=O)NCc2ccco2)c1-c1ccccc1 | 2.71% (inactive) | 6.55%
CCOC(=O)c1c(NC(=O)c2c(F)c(F)c(F)c(F)c2F)sc(C(=O)OC)c1C | 99.4% (active) | 97.6%
CCCC(=O)Nc1nnc(-c2ccc(C)cc2C)o1 | 2.17% (inactive) | 26.4%
CCOc1ccc2c(c1)OC(=Cc1cccc(OCC(=O)OC)c1)C2=O | 10% (active) | 50.5%
COc1cccc(-c2nnc(NC(=O)C=Cc3cccs3)o2)c1 | -4.21% (inactive) | 4.98%
CCc1c(C)sc(NC(=O)c2ccc(Br)cc2)c1C(N)=O | 4.19% (inactive) | 7.97%
COc1cccc(-c2csc(N3CCN(C(=O)NC45CC6CC(CC(C6)C4)C5)CC3)n2)c1 | 3.33% (inactive) | -30.6%
O=C(Nc1nnc(-c2cccs2)o1)c1ccco1 | -2.8% (inactive) | -18.4%
Cn1nc([N+](=O)[O-])nc1Sc1ncnn1-c1ccccc1 | 97.1% (active) | 95%

Structure (SMILES) | inhibition [1] | inhibition [2]
Cc1ccc(NC(=O)c2cc3cc(Cl)cc(Cl)c3oc2=O)c(C)c1 | 9.67% (active) | 43.2%
COC(=O)CSc1ncnc2c1sc1nc3c(cc12)COC(C)(C)C3 | 48.1% (active) | -1.03%
CC(=O)Oc1c(C(=O)c2ccccc2)sc2ccccc12 | 79.9% (active) | 52.4%
CC(C)(C)c1ccc(C(=O)Nc2cccc(NC(=O)c3cccs3)c2)cc1 | 0.571% (inactive) | 22.7%
O=C(Nc1nnc(-c2cccs2)o1)c1cccc(C(F)(F)F)c1 | 1.3% (inactive) | 6.76%
CCCCC(=O)Nc1nnc(-c2ccc(Cl)s2)o1 | 0.12% (inactive) | 19.7%
CC1=NN(c2nc3ccccc3s2)C(=O)C1Cc1cccc2ccccc12 (stereo not given) | -2.3% (inactive) | 21.1%
Cc1ccc(C)c(-c2nnc(NC(=O)c3cccc4ccccc34)o2)c1 | -3.96% (inactive) | -5.52%
Cc1c(Cc2ccccc2)c(NCCCO)n2c(nc3ccccc32)c1C#N | 97.8% (active) | 87.9%
O=C(Nc1ccc2c(c1)CCC2)c1ccc(Br)s1 | 25.5% (inactive) | 10.7%
Cc1ccc(C(=O)Nc2ccc([N+](=O)[O-])cc2)s1 | 98.3% (active) | 94.8%
Clc1ccc2c(c1)C1=C(C(c3ccncc3)O2)C(c2ccc(Br)cc2)n2ncnc2N1 (stereo not given) | 96% (active) | 93.9%
CCOc1ccc2c3c(c(=O)oc2c1OCC)CCCC3 | 31.8% (active) | 41.4%
O=C(C=Cc1cccs1)N1CCN(Cc2ccc3c(c2)OCO3)CC1 | 99.4% (active) | 100%
Cc1ccc(C(=O)NCCC2=CCCCC2)cc1I | 81.3% (active) | 52.7%
c1ccc(-c2nnc(SCc3nnc(-c4cccs4)o3)o2)cc1 | -2.64% (inactive) | -5.86%
CCOc1cc(CNCCO)cc(Br)c1OCc1ccc(Cl)cc1Cl | 37.7% (active) | 41.3%
Cc1ccccc1C(=O)Nc1sc2c(c1C(=O)NCCO)CCC(C(C)(C)C)C2 (stereo not given) | 5.07% (inactive) | -17.9%
c1ccc(Nc2nc(-c3ccccn3)cs2)cc1 | 88.2% (active) | 91.8%
Cc1ccnc(NC(=O)COc2ccc([N+](=O)[O-])cc2)c1 | -0.546% (inactive) | 11.9%
CCOC(=O)COc1ccc(C=C2Oc3cc(OC)ccc3C2=O)cc1 | 60.8% (active) | 79.9%
O=C(/C=C/c1ccco1)Nc1nc(-c2ccccn2)cs1 | 88.5% (active) | 89%
COC(=O)COc1ccc2c(=O)c(Oc3ccccc3)c(C)oc2c1 | 77.7% (active) | 88.9%

Structure (SMILES) | inhibition [1] | inhibition [2]
CCc1cccc2sc(N(CCCn3ccnc3)C(=O)c3cccs3)nc12 | 88.1% (active) | 97.7%
Nc1nnc(Sc2ncccc2[N+](=O)[O-])s1 | 98.8% (active) | 98.6%
CCC(C)NC(=O)c1ccc(NC(=O)C2(c3ccccc3)CCCC2)cc1 (stereo not given) | 31.9% (active) | 42.8%
O=C(Nc1nnc(-c2ccco2)o1)c1cccs1 | 17.8% (active) | 40.1%
Cn1c(NC(=S)Nc2ccccc2)nc2ccccc21 | 21.4% (active) | 48.5%
COc1cc(C(=O)Nc2sc3c(c2C(=O)NCC2CCCO2)CCC3)cc(OC)c1OC (stereo not given) | -3.52% (inactive) | -31.7%
CC1CCN(C(=S)NC(=O)c2ccc(Cl)cc2)CC1 | 24.6% (active) | 49.7%
Cc1ccc(Cl)cc1N1CCN(CC(O)COc2ccc(C(=O)c3ccccc3)cc2)CC1 (stereo not given) | 16.7% (inactive) | 1.47%
CCOC(=O)c1sc(NC(=O)NC2CCCCC2)cc1C | 100% (active) | 96.2%
COc1ccc(Cl)cc1NC(=O)C(C)N1CCN(C/C=C/c2ccccc2)CC1 (stereo not given) | -0.555% (inactive) | -22.8%
O=C(Nc1nccs1)c1ccc(CSc2ccccc2)o1 | 28.2% (active) | 69.6%
c1ccc(-c2nc(NCC3CCCO3)c3ccccc3n2)nc1 (stereo not given) | 95.4% (active) | 94.9%
CCOC(=O)c1cc(-c2csc(COc3ccc(Cl)cc3)n2)on1 | 100% (active) | 99.5%
c1ccc2cc3nc4c(ccc5ccccc54)nc3cc2c1 | 97.7% (active) | 99%
Cc1ccc2sc(NNC(=O)C3COc4ccccc4O3)nc2c1C (stereo not given) | -2.21% (inactive) | -8.62%
Cc1ccc2sc(NNC(=O)c3cc4ccccc4oc3=O)nc2c1C | 3.35% (active) | 33.4%
Cc1ccc(C)c(-c2nnc(NC(=O)c3cc(Cl)sc3Cl)o2)c1 | 99.2% (active) | 96.3%
COC(=O)C(C)Oc1ccc(-c2nccc(-c3cccs3)n2)cc1 (stereo not given) | 43.6% (active) | 69.4%
CCn1ccnc1CN(C)Cc1cn(-c2cc(C)ccc2C)nc1-c1ccccc1 | 16.9% (inactive) | 8.97%
Cc1ccc(-c2nc3c(cnn3-c3ccccc3)c(=O)o2)cc1 | 4.19% (inactive) | -0.344%
CCN(CC)C(=S)NC(=O)c1ccc(Cl)cc1 | 0.912% (inactive) | 0.451%
